# Test results published in ChEMBL document CHEMBL3988442, “University of Dundee, Small-Polar-MMV Screening Library” (2021).
# Tests used:
# [1] = molecular target: T1, Aspartate--tRNA(Asp/Asn) ligase (Mycobacterium tuberculosis (strain ATCC 25618 / H37Rv)) (UniProt P9WFW3); assay: Assay for Asp RNA synthetase-1 from Mycobacterium tuberculosis; format: functional; set-up: scale not given: direction of the effect not stated beside the values; details: 30 µM; note: in the data most compounds retested in dose-response had high values
# T1 sequence (whole entry): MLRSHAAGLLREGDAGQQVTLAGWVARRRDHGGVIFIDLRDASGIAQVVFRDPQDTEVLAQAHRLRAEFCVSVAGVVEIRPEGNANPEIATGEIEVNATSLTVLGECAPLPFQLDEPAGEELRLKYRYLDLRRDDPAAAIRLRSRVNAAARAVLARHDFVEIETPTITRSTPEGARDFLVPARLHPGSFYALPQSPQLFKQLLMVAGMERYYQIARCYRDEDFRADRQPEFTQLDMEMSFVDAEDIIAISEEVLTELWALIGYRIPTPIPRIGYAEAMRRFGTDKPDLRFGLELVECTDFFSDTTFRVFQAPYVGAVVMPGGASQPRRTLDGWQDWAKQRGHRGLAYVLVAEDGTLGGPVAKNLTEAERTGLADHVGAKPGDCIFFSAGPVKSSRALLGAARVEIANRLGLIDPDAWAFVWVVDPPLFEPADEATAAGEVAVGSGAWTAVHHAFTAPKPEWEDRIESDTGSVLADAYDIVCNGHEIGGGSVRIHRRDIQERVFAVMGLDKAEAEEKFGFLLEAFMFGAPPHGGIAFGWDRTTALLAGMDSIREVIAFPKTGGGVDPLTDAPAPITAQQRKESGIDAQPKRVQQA
# [2] = molecular target: Shiga toxin 2 (Escherichia coli O157:H7) (UniProt P09385+P09386); assay: E. coli 0.157:H7 Shiga Toxin SOP - stx2 screening assay; format: functional; set-up: scale not given: direction of the effect not stated beside the values; details: 30 µM
smiles,measurement,setting,value
CN(C)CCO[C@@H]1CC[C@H]2[C@H]1OCCN2C(=O)CCc1ccccc1,Percent Effect,[1],-1.17%
same,Percent Effect,[2],-27.7%
O=C(NC1(c2cccc(F)c2)CCOCC1)c1cc[nH]n1,Percent Effect,[1],3.45%
same,Percent Effect,[2],-26.7%
O=C(CN1CCCC1Cn1cncn1)NCCc1c(F)cccc1F (centres undefined),Percent Effect,[1],1.46%
same,Percent Effect,[2],-12.5%
COc1ccc(C(CO)NC(=O)Nc2cccc(C#N)c2)cc1 (centres undefined),Percent Effect,[1],3.45%
same,Percent Effect,[2],-32.6%
COCCN(C)C[C@@H]1CN(C(=O)c2ccoc2)C[C@@H]1CO,Percent Effect,[1],-4.07%
same,Percent Effect,[2],15.1%
CC(C)c1noc(C(C)N2CCN(CCO)CC2)n1 (centres undefined),Percent Effect,[1],13%
same,Percent Effect,[2],16.1%
CN(CCc1ccccc1)C1CCCN(Cc2nccn2C)C1 (centres undefined),Percent Effect,[1],0.357%
same,Percent Effect,[2],-0.197%
COc1ccc(F)cc1C(C(=O)O)N1CCSCC1 (centres undefined),Percent Effect,[1],4.05%
same,Percent Effect,[2],9.21%
CC(=O)Nc1nc(CN2CCCC2Cn2cncn2)cs1 (centres undefined),Percent Effect,[1],-6.16%
same,Percent Effect,[2],-44%
CCc1noc(C(C)N2CCN(Cc3nnc(C4CC4)o3)CC2)n1 (centres undefined),Percent Effect,[1],-4.98%
same,Percent Effect,[2],10.9%
Cc1cnn(CC2CCCN2CC(=O)Nc2cc(C)nn2C)c1 (centres undefined),Percent Effect,[1],0.972%
same,Percent Effect,[2],-20.9%
CC(C)(C)n1ncc2c1NC(=O)CC2c1ccc(OCC(N)=O)cc1 (centres undefined),Percent Effect,[1],-2.88%
same,Percent Effect,[2],21.3%
CCc1nc(C2CCCN2CC(=O)Nc2c(C)n[nH]c2C)no1 (centres undefined),Percent Effect,[1],-2.31%
same,Percent Effect,[2],2.91%
COc1ccc(CN2CCn3cc(CN4CCN(C)CC4)nc3C2)cc1,Percent Effect,[1],-1.67%
same,Percent Effect,[2],10.3%
CC(C)Sc1ncccc1C(=O)NCc1ccc(CS(C)(=O)=O)cc1,Percent Effect,[1],-3.16%
same,Percent Effect,[2],13.1%
Cc1cnn(CC2CCCCN2Cc2cc(C)on2)c1 (centres undefined),Percent Effect,[1],-5.5%
same,Percent Effect,[2],-7.45%
COC(=O)c1cc(C(=O)N2CCCCCC2)n(-c2ccccc2)n1,Percent Effect,[1],-0.856%
same,Percent Effect,[2],30.9%
Cc1ccc(C(=O)N2CCn3cc(CN(C)Cc4ccco4)nc3C2)o1,Percent Effect,[1],-0.889%
same,Percent Effect,[2],-35.1%
CN(CCCc1cnn(C)c1)C(=O)C1CCOC1 (centres undefined),Percent Effect,[1],5.2%
same,Percent Effect,[2],-36.5%
NC(=O)c1cc(C2CCCN(CCc3ccccn3)C2)n[nH]1 (centres undefined),Percent Effect,[1],-0.833%
same,Percent Effect,[2],-5.89%
CC(C)CN1CCC(C(=O)Nc2cc(C(F)(F)F)c[nH]c2=O)CC1,Percent Effect,[1],-2.61%
same,Percent Effect,[2],-33.9%
COC(=O)CCNC(=O)C1CC(=O)N(C2CCCC2)C1 (centres undefined),Percent Effect,[1],0.859%
same,Percent Effect,[2],-13.4%
Cc1cccc(C(=O)N2CCC(Cc3cnc4[nH]ccc4c3)CC2)n1,Percent Effect,[1],4.87%
same,Percent Effect,[2],5.08%
CN(Cc1cccc(F)c1)C(=O)CN1CCCC1CCc1ccccc1 (centres undefined),Percent Effect,[1],-1.52%
same,Percent Effect,[2],-33.4%
O=C(CCCNC(=O)C1CC1)Nc1cnn(-c2ccccc2Cl)c1,Percent Effect,[1],-4.78%
same,Percent Effect,[2],-29.3%
COCC1CN(Cc2ccc(C)o2)Cc2cn(C)nc21 (centres undefined),Percent Effect,[1],11.7%
same,Percent Effect,[2],-13.2%
O=C(CCn1cccn1)N1C[C@@H]2CC[C@H](C1)N(Cc1ccccn1)C2=O,Percent Effect,[1],0.301%
same,Percent Effect,[2],3.51%
COc1c(C2CCCN2CC(=O)Nc2cc(C)no2)c(C)nn1C (centres undefined),Percent Effect,[1],2.74%
same,Percent Effect,[2],12.9%
CCN(CC)C1CCN(C(=O)NCc2c(C)noc2C)CC1,Percent Effect,[1],0.182%
same,Percent Effect,[2],-1.12%
CN1CCN(C(=O)c2cccc(OCc3cscn3)c2)CC1,Percent Effect,[1],0.522%
same,Percent Effect,[2],-26.5%
CCc1ccc(O)c(C(=O)NC2CCN(S(=O)(=O)CC)CC2)c1,Percent Effect,[1],-3.5%
same,Percent Effect,[2],-13.2%
N#Cc1cccc(CN2CC[C@@H]3[C@@H]2CC(=O)N3Cc2cccnc2)c1,Percent Effect,[1],4.04%
same,Percent Effect,[2],-0.447%
COc1ccc(CN2CC[C@H]3[C@H]2CCN3C(=O)c2cnn(C)c2)cc1,Percent Effect,[1],-0.229%
same,Percent Effect,[2],-7.37%
CNC(=O)c1cc(S(=O)(=O)C(C)C)cs1,Percent Effect,[1],-3.82%
same,Percent Effect,[2],-3.3%
O=C(c1ccncc1)N1CCC(c2nc(O)cc(-c3cccnc3)n2)C1 (centres undefined),Percent Effect,[1],-1.81%
same,Percent Effect,[2],4.42%
CC(C)(C)n1ncc2c1NC(=O)CC2c1ccsc1 (centres undefined),Percent Effect,[1],2.57%
same,Percent Effect,[2],-10.8%
COc1ccc(CN2CCC3(CC(Nc4ccncn4)C3)C2)c(OC)c1 (centres undefined),Percent Effect,[1],-0.368%
same,Percent Effect,[2],-11.8%
Cc1cccc(CCC(=O)N2CCCC(c3cc(C(N)=O)[nH]n3)C2)c1 (centres undefined),Percent Effect,[1],-0.161%
same,Percent Effect,[2],-10.2%
O=S(=O)(c1cccnc1)N1CCN(CCn2ccnc2)CC1,Percent Effect,[1],-4.66%
same,Percent Effect,[2],-38.1%
CS(=O)(=O)N1CCC(C(=O)NC(Cc2ccsc2)c2nccs2)CC1 (centres undefined),Percent Effect,[1],-5.91%
same,Percent Effect,[2],16.3%
Cc1cccc(NC2CCN(C(=O)Nc3cc(C)on3)CC2)n1,Percent Effect,[1],-5.71%
same,Percent Effect,[2],-63.5%
CCc1ncnc2c1CCN(Cc1ccccn1)CC2,Percent Effect,[1],0.378%
same,Percent Effect,[2],-29.9%
O=C(Nc1ccc(F)c(Br)c1)N1CCCC1,Percent Effect,[1],4.74%
same,Percent Effect,[2],-23.1%
O=C(N1CCCC1)N1Cc2nccn2CC(CN2CCCC2)C1 (centres undefined),Percent Effect,[1],-5.76%
same,Percent Effect,[2],1.77%
Cc1cccnc1CN(C)CC1(O)CCCN(CC2CCCCC2)C1=O (centres undefined),Percent Effect,[1],-0.871%
same,Percent Effect,[2],2.24%
CCn1ccnc1CN1CCCN(C(=O)c2cccn2C)CC1,Percent Effect,[1],-3.17%
same,Percent Effect,[2],5.64%
Cc1ncc(CN(C)CC2CCCN2c2cccnn2)s1 (centres undefined),Percent Effect,[1],3.27%
same,Percent Effect,[2],9.48%
